Shown are actives, neighbours in structure and some others; about 2.8% of the full set was active somewhere.
Pol eta inh-1 = blocks human DNA polymerase eta activity | Potency, µM (highest dose often 114 µM), for inactives: at the highest dose activity change, negative = inhibition, actives largely listed as inhibitors | Q9Y253 | AID 588591 | hit rate 1.2% among 390,000 | recombinant Pol eta, fluorescent DNA replication assay; note: potency is the fitted concentration of half-maximal effect; % is set by controls: 0 for no effect and ±100 for the full control effect
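Fluorescent replication assay: 50 nM final substrate added after a 15 min room-temperature compound preincubation with 10 nM enzyme. Signal taken at 0 min and again at 10 min.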
Pol iota inh = inhibitors of human DNA polymerase iota; Potency, µM (series often up to 115 µM), without a hit: at the highest dose activity, negative = inhibition, most hits filed as inhibitors; hit rate 1% among 390,000; AID 588590; Pol iota fluorescent replication assay, 10 min; Q9UNA4; note: potency is the fitted concentration of half-maximal effect
Target sequence (Q9UNA4 whole entry, looked up): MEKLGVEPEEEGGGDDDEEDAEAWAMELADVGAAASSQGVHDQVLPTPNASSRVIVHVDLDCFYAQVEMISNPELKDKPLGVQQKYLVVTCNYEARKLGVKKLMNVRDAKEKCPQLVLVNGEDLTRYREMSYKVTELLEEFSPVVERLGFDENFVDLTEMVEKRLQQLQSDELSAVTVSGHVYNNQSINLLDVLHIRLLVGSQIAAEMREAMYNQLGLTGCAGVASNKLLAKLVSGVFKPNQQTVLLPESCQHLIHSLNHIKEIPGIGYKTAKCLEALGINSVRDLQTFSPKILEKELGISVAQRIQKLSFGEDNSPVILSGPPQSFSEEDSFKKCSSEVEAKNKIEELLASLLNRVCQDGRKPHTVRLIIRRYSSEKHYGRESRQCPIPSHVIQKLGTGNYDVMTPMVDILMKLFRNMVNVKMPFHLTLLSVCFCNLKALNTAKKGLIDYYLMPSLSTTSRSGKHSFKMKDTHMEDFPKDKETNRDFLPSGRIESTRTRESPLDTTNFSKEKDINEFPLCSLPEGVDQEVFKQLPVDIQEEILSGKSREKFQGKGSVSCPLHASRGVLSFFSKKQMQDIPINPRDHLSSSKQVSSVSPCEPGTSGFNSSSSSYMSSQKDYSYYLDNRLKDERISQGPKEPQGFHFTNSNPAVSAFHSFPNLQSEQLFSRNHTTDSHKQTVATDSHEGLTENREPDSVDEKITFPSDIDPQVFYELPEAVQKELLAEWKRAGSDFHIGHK
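Pol iota at 10 nM preincubated 15 min with compounds at room temperature; reaction started with fluorescent substrate, 50 nM final. Fluorescence read kinetically at 0 and 10 min; buffer-only wells as negative control.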
PI5P4K alpha inh = blocks human PI5P4K alpha kinase activity; P48426; PI5P4Kalpha enzyme, ADP-Glo luminescence, 60 min; active compounds read low; max response, %; hit rate 1.2% among 330,000; AID 652105; active = max response of -50% or lower; inconclusive = between -30% and -50%; inactive = -30% or higher; note: value at the top dose of about 77 µM; % is set by controls: 0 for no effect and ±100 for the full control effect
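Enzyme plus substrate dispensed, test compounds pinned in, then ATP (5 microM final) added. After 60 min at RT, ADP-Glo reagent 1 for 45 min and reagent 2 for 30 min preceded luminescence imaging.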
Pol kappa inh-1 = blocks human DNA polymerase kappa activity; Q9UBT6; purified Pol kappa, fluorescent DNA synthesis assay, 10 min; Potency, µM (titrated, usually from 107 µM), for inactives: at the highest dose activity, negative = inhibition, actives largely listed as inhibitors; hit rate 0.53% among 400,000; note: potency is the fitted concentration of half-maximal effect; % is set by controls: 0 for no effect and ±100 for the full control effect
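Fluorescent qHTS in 1536-well format: enzyme (10 nM) and compound sat 15 min at room temperature before 50 nM substrate (final) was added. Signal taken at 0 and 10 min; no-enzyme buffer wells were negative controls.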
POLB inh = inhibitors of human DNA polymerase beta. P06746. Pol beta primer extension/strand displacement, fluorescence kinetic. Potency, µM (top dose mostly 114 µM), without a hit: at the top dose activity change, negative = inhibition, usual class: inhibitors. hit rate 1.3% among 340,000. AID 485314; note: potency is the fitted concentration of half-maximal effect; % is set by controls: 0 for no effect and ±100 for the full control effect
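Human Pol beta at 10 nM; strand-displacement substrate 50 nM final. Compound exposure 15 min at room temperature before start, reaction 10 min at room temperature.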
WRN inhibitor = WRN helicase (human) inhibition. Q14191. WRN helicase unwinding, fluorescent forked duplex, kinetic. Potency, µM (top dose mostly 114 µM), inactives show at the highest dose activity change, negative = inhibition, usual class: inhibitors. hit rate 0.46% among 360,000; note: potency is the fitted concentration of half-maximal effect; % is set by controls: 0 for no effect and ±100 for the full control effect; nearly all actives have a fitted effect of over 55% in size
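Screening of the MLSMR collection measured strand separation of a quenched forked DNA duplex (100 nM) by 20 nM WRN with 2 mM ATP, all final. Compounds were preincubated with enzyme 15 min at room temperature.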
PGK validate = validation of Trypanosoma brucei phosphoglycerate kinase inhibitors. shares compounds with Pol kappa inh-1. TbPGK coupled GAPDH assay, Kinase-Glo luminescence. Potency, µM (doses to about 57.5 µM), without a hit: at the highest dose activity change, negative = inhibition, hits mostly inhibitors. hit rate 79% among 500. AID 686980; note: potency is the fitted concentration of half-maximal effect; % is set by controls: 0 for no effect and ±100 for the full control effect; nearly all actives have a fitted effect of over 65% in size
Pol iota confirm = Confirm cherry-picked inhibitors of human polymerase iota; Pol iota primer extension, TAMRA/BHQ fluorescence; AID 720496; Potency, µM, most hits filed as inhibitors; hit rate 77% among 1,500; shares compounds with Pol kappa inh-1; note: potency is the fitted concentration of half-maximal effect
Pol kappa inh-2 = confirmation of human DNA polymerase kappa inhibitors. purified Pol-kappa, fluorescent strand-displacement substrate. hit rate 76% among 920. Potency, µM, usual class: inhibitors. AID 720501. shares compounds with Pol eta inh-1; note: potency is the fitted concentration of half-maximal effect
Pol eta inh-2 = confirmation of human DNA polymerase eta inhibitors. Pol eta primer extension, TAMRA/BHQ fluorescence, 10 min. Potency, µM, actives largely listed as inhibitors. shares compounds with Pol eta inh-1. hit rate 64% among 2,600; note: potency is the fitted concentration of half-maximal effect
Starred values were filed as active, the others as inactive; ? = inconclusive; · = no result given; [ ] = another dose, or the depositor's remark. Unless noted, calls come from the whole dose curve; as a rule, active = well fitted curve in the direction sought with a large enough effect; inconclusive = small, poorly fitted or top-dose-only effect, or another doubt; inactive = no such curve, though single readings can be large; an effect the other way counts as inactive or inconclusive.

SMILES	Pol eta inh-1	Pol iota inh	PI5P4K alpha inh	Pol kappa inh-1	POLB inh	WRN inhibitor	Pol iota confirm	Pol kappa inh-2	Pol eta inh-2	others
Brc1cc2c(cc1C1Nc3ccccc3C3C=CCC31)OCO2 (stereo not given)	?	5%	19	-3%	?	-8%	·	·	·
COc1ccc(C(=O)N/N=C/c2ccc(OC)c(COc3c(F)c(F)cc(F)c3F)c2)cc1	?	45µM*	-5	-16%	50µM*	-6%[11.6 µM]	?	?	·
Cc1ccc(Cn2cc3c(n2)-c2c(oc(C(=O)Nc4ccc(F)cc4F)c2C)CC3)cc1	-14%	45%	·	-3%	6%	·	·	·	·
Cc1ccc2nc(/C(C#N)=C\c3ccc(N4CCCCC4)c([N+](=O)[O-])c3)[nH]c2c1	-14%	?	·	-11%	25µM*	-13%	38*	47*	60*
Nc1nc(-c2ccc(NC(=O)c3ccco3)cc2)cs1	-25%	32%	-19	-22%	-9%	-12%	·	·	·
Cc1cccc2c(N=NC(=O)c3ccc(NS(=O)(=O)c4cccs4)cc3)c(O)[nH]c12	11µM*	?	-77*	?	·	20µM*	17*	·	19*
C/C(N)=C(/C#N)C(=O)CSc1nc2ccccc2[nH]1	50µM*	20µM*	·	?	14µM*	?	34*	·	27*
COc1ccccc1NC(=O)c1cnc(SCC(=O)NCC2CCCO2)n(C)c1=O (stereo not given)	40µM*	22µM*	-3	-15%	·	?	?	·	85*
O=P(c1ccccc1)(c1ccccc1)c1cc(S(=O)(=O)O)ccc1O	20µM*	25µM*	-29	?	10µM*	-30%[57.1 µM]	24*	42*	60*
O=C(/C=C/c1ccco1)Nc1scc(-c2ccccc2)c1C(=O)O	20µM*	28µM*	?	79µM*	-38%	?	38*	·	27*
CCn1nc(-c2ccc(C)cc2)nc2c(=O)n(C)c(=O)nc1-2	·	-93%	·	-18%	·	·	2.4*	·	1.7*
CCc1ccccc1NC(=O)Cn1ccn(Cc2ccccc2)c(=O)c1=O	-1%	-23%	·	-6%	2%	·	·	·	·
CNc1c2cccc(C)c2nc2c(C(=O)NCCN(C)C)cccc12	3.5µM*	11µM*	6	8.9µM*	·	-10%	3*	·	38*
COc1ccc(C(C(=O)NC2CCCCC2)n2c(=O)c(-c3ccco3)nc3ccccc32)cc1 (stereo not given)	·	·	?	·	·	-3%	·	·	·
Cc1nn(C)c2c1c(-c1ccccc1)cc(=O)n2CC(=O)NC(C)c1ccccc1 (stereo not given)	25µM*	?	·	?	14µM*	·	34*	17*	27*
Cn1nc(-c2ccc(C(=O)Nc3ccc(F)cc3)cc2)c2ccccc2c1=O	?	?	-1	-12%	16µM*	?	42*	24*	?
CC1(C)CC(=O)C2=C(C1)Nc1ccccc1NC2c1ccc(F)cc1 (stereo not given)	0%	1%	3	1%	-9%	-4%[57.1 µM]	·	·	·
Cn1cccc1CC(=O)N/N=C/C=C/c1ccco1	?	18µM*	-55*	35µM*	25µM*	?	67*	38*	?
Cc1ccc(NC(=O)c2ccc(CN3CC(=O)N4CCCCC4C3=O)cc2)cc1 (stereo not given)	-15%	-15%	·	1%	-11%	·	·	·	·
Cc1nc2c(c(=O)n1CCC1=CCCCC1)c1nc3ccccc3nc1n2/N=C/c1ccco1	?	?	?	?	10µM*	?	67*	·	76*
O=C(O)C(c1ccccc1)N1C(=O)/C(=C\c2ccc(O)c(O)c2)SC1=S (stereo not given)	3.2µM*	?	?	7.1µM*	4µM*	32µM*	15*	2.7*	4.8*
CCOc1ccc(N)c(SSc2cc(OCC)ccc2N)c1	-7%	?	?	-4%	9%	-11%[11.6 µM]	·	·	·
O=C(O)c1[nH]c2ccccc2c1C(c1cc(Br)ccc1O)c1c(C(=O)O)[nH]c2ccccc12	50µM*	?	1	?	79µM*	3%[11.6 µM]	?	·	?
COCC(=O)OC1CCn2c1nc1c2C(=O)C(C)=C(NC(C)=O)C1=O (stereo not given)	4µM*	4.5µM*	-4	-32%	·	-24%	17*	·	30*
COc1ccccc1N(CC(=O)NCCSc1ccccc1)S(=O)(=O)c1ccc(C)cc1	-8%	-9%	·	-6%	-9%	·	·	·	·
SMILES	Pol eta inh-1	Pol iota inh	PI5P4K alpha inh	Pol kappa inh-1	POLB inh	WRN inhibitor	Pol iota confirm	Pol kappa inh-2	Pol eta inh-2	others
CCCC[C@@H]1CCCO[C@@](C(=O)NCc2cc(C)n(C)n2)(C(F)(F)F)C1	-13%	10%	0	-11%	·	-1%	·	·	·
Cc1ccc(C(=O)CSc2nc(C)cc(=O)[nH]2)cc1	-7%	2%	0	0%	7%	-11%	·	·	·
Cc1ccc(NC(=O)Cn2nnc(-c3nc(-c4ccncc4)no3)c2N)cc1	·	-16%	·	-12%	9%	·	·	·	·
Cc1ccc2nc(/C(C#N)=C/c3ccc(-c4cccc(Cl)c4)o3)[nH]c2c1	89µM*	79µM*	·	50µM*	?	·	19*	19*	67*
O=C(N/C=C/c1ccco1)NCc1ccccc1	18µM*	?	?	35µM*	16µM*	?	27*	·	27*
C=C(C)C(=O)Nc1cccc(C2=NOC3(C2)C[C@@H](C(N)=O)N(C(=O)c2cc([N+](=O)[O-])cc([N+](=O)[O-])c2C)C3)c1 (stereo not given in full)	13µM*	?	-4	50µM*	20µM*	?	?	·	19*	PGK validate=?
